Screens as filed in PubChem BioAssay.
ADAM10 inh = human ADAM10 inhibitors, primary screen, biochemical, QFRET, HTS | Disintegrin and metalloproteinase domain-containing protein 10 (Homo sapiens), O14672 | AID 720582, 2013 | hit rate 0.62% among 370,000 | inhibition, % at 7 µM | recombinant ADAM10, EDANS/DABCYL FRET peptide cleavage, 3 h;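 active = inhibition above a per-campaign cutoff equal to the mean of compounds falling between control-based bounds plus 3 SD, cut at about 20% in these data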;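 note: 0% = DMSO wells while the 100% control is not disclosed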
KLK7 zymogen act = proKLK7 zymogen activators, primary screen, biochemical, fluorescence intensity; hit rate 0.9% among 370,000; Kallikrein-7 (Homo sapiens), P49862; purified proKLK7, EDANS-DABCYL substrate fluorescence; 100% is mature enzyme control, 0% vehicle; activation, % at 7 µM;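 active = activation above the mean of all tested compounds plus 3 SD, computed per campaign excluding outliers beyond control limits, cut at about 13% in these data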
ADAM17 inh = ADAM17 inhibitors, primary screen, biochemical, QFRET. inhibition, % at 6.95 µM. AID 720648, 2013. hit rate 0.83% among 370,000. Disintegrin and metalloproteinase domain-containing protein 17 (Homo sapiens), P78536. recombinant ADAM17, EDANS/DABCYL FRET peptide cleavage;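 active = inhibition above the mean of compounds lying between control limits plus 3 SD, set per campaign, cut at about 8.5% in these data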;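 note: 0% = DMSO-only wells as the low control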
Target sequence (P78536 215-824 limits assumed): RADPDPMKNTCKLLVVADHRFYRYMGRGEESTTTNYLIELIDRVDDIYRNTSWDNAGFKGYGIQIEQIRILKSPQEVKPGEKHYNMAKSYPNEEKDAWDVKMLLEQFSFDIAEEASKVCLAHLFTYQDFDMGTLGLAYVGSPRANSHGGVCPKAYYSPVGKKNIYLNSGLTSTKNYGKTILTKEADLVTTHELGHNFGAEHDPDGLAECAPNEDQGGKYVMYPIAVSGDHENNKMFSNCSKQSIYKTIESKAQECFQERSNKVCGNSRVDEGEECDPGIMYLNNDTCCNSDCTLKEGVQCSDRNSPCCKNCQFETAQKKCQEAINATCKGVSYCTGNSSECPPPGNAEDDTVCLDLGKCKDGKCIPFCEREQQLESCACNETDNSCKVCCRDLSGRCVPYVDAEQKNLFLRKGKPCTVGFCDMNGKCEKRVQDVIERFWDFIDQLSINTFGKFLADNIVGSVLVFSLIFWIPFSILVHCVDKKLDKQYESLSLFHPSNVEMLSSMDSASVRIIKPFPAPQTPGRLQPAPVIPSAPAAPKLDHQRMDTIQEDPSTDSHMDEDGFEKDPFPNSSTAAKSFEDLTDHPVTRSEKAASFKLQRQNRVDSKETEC
rRNA inh HTS = reduced GFP signal of wild-type E. coli, primary screen, bacterial rRNA inhibitor project, GFP/RFP fluorescence, OD600, single point; E. coli WT GFP vs humanized-ribosome RFP mutants, 24 h; stronger effect = lower value; DMSO median 0, no signal -100; GFP signal change (wild-type ribosome), % (test concentration not listed); hit rate 1.6% among 350,000;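 active = significant combined selectivity score with lowered wild-type GFP, culture density cut under 30%, mutant RFP and density less affected; inactive = any of these conditions unmet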
FGF22 binding = binders of human FGF22 protein, primary screen, FGF22 synaptogenesis inhibitor project, biophysical, thermal shift, single point. Fibroblast growth factor 22 (Homo sapiens), Q9HCT0. recombinant FGF22 thermal shift, SYPRO orange fluorescence; percent of sucrose octasulfate shift, DMSO zero. activity (Tm shift, normalised), % at 9.99 µM. hit rate 1.5% among 340,000;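 active = mean Tm shift, scaled 0 neutral to 100 positive control, at about 1.3% or above, every replicate too, limit read from the data; inconclusive = no clear call, values can overlap the other calls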
HepG2 cytotox = cytotoxicity in HepG2 cells, dose response, cytotoxicity control, cell-based, CellTiter-Glo luminescence, cherry-pick, set 4; shares compounds with rRNA inh HTS; HepG2 viability, ATP luminescence, 72 h; activity change, negative = cytotoxicity, unspecified at 26 µM; 30 tested, under 10 active; AID 743480, 2014;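 active = compounds whose fitted half-maximal signal-loss concentration is at most twice their highest valid dose; inconclusive = flat curve with 30 to 70% signal loss, or poor fit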
AID977621 = growth inhibition of wild-type GFP E. coli, dose response, H69 mutant RFP, cherry-pick | shares compounds with rRNA inh HTS | E. coli wild-type GFP strain growth, fluorescence, 24 h | activity change, negative = inhibition at 50 µM | 1,900 tested, under 10 active | AID 977621, 2014;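 active = Wild-type ribosome reporter drop at least double the humanized mutant ribosome reporter drop, growth loss under a set limit; inconclusive = no clear call, values can overlap the other calls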;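 note: wild-type GFP and H69 mutant RFP strains grown together 50/50 in each well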
AID977628 = E. coli growth inhibition, wild-type GFP versus h24 humanized RFP strain, dose response, h24 mutant RFP vs wild-type GFP, cherry-pick. shares compounds with rRNA inh HTS. E. coli WT GFP strain growth, fluorescence, 24 h. activity change, negative = inhibition at 50 µM. 1,900 tested, under 10 active. AID 977628, 2014;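 active = compound lowering the normal-ribosome reporter at least twice as much as the humanized-ribosome reporter, growth loss under a set limit; inconclusive = no clear call, values can overlap the other calls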;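 note: wild-type GFP and h24 humanized RFP strains co-cultured 1 to 1 per well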
Active calls of the source: *. Most compounds without a hit are left out; they make up all but 3.8% or so of the library.

How did Cc1ccc(NS(=O)(=O)c2cc(C(=O)N3CCc4ccccc4C3)ccc2Cl)cc1 do in these assays?
ADAM10 inh: 9.3; KLK7 zymogen act: -0.3; ADAM17 inh: 0.8; rRNA inh HTS: -29.2*; FGF22 binding: 0.0; AID977621: -21.1

What do the screens show for `COc1ccc(NC(=O)CNC(=O)c2ccc([N+](=O)[O-])cc2)cc1`?
ADAM10 inh: -0.8; KLK7 zymogen act: 0.1; ADAM17 inh: -0.7; rRNA inh HTS: 10.4; FGF22 binding: 0.1

Results for O=C(Nc1ccc(F)cc1)Nc1ccc2c(c1)[C@H]1C[C@H](CC(=O)N3CCCCC3)O[C@H](CO)[C@H]1O2 ?
rRNA inh HTS: -4.0; FGF22 binding: -0.4

Results for Cc1cc(C)nc(NC(=O)NC(=O)c2ccccc2)n1 ?
ADAM10 inh: -7.2; KLK7 zymogen act: 0.1; ADAM17 inh: -1.8; rRNA inh HTS: 0.4; FGF22 binding: -0.2

How did O=C(Nc1ccc(F)cc1)Nc1ccc2c(c1)[C@H]1C[C@@H](CC(=O)N3CCCCC3)O[C@H](CO)[C@H]1O2 do in these assays?
rRNA inh HTS: -4.6; FGF22 binding: -0.2

What do the screens show for `Cc1ccccc1NC(=O)c1ccccc1NC(=O)Cc1cccc2ccccc12`?
ADAM10 inh: -4.0; KLK7 zymogen act: 0.0; ADAM17 inh: 0.2; rRNA inh HTS: -7.6; FGF22 binding: -0.5

What do the screens show for `Cc1ccc(C)c(NC(=O)CSc2nc3nc(-c4cccs4)cc(C(F)(F)F)c3c(=O)[nH]2)c1`?
ADAM10 inh: -194.1; KLK7 zymogen act: 2.1; ADAM17 inh: -60.5; rRNA inh HTS: -19.9*; FGF22 binding: -0.1; HepG2 cytotox: 4.1; AID977628: inconclusive

What do the screens show for `C[C@@H]1CN([C@H](C)CO)C(=O)c2cc(NS(=O)(=O)c3ccc(Cl)cc3)ccc2O[C@@H](C)CCCCO[C@H]1CN(C)Cc1ccc2c(c1)OCO2`?
rRNA inh HTS: 3.1

Results for COc1ccc(/C=C/c2nc3ccccc3n2Cc2ccccc2OC)cc1 ?
ADAM10 inh: -163.4; KLK7 zymogen act: -59.1; ADAM17 inh: -53.1; rRNA inh HTS: -25.7*; FGF22 binding: -0.1; AID977621: -11.5; AID977628: -13.7

How did CC(c1ccc(F)cc1)n1c(-c2ccc3ccccc3n2)n[nH]c1=S (centres undefined) do in these assays?
ADAM10 inh: 12.6; KLK7 zymogen act: -0.7; ADAM17 inh: -0.3; rRNA inh HTS: -32.1*; AID977621: -4.68

What do the screens show for `COc1ccc(NC(=O)CCC(=O)c2cccs2)cc1S(=O)(=O)Nc1ccc(Cl)cc1`?
ADAM10 inh: 15.4; KLK7 zymogen act: 0.0; ADAM17 inh: 6.7; rRNA inh HTS: -19.4*; FGF22 binding: 0.2; AID977621: -14.8

Results for CCN(CC)CC(=O)Nc1sc2c(c1C(=O)c1ccccc1OC)CCC2 ?
ADAM10 inh: -6.3; KLK7 zymogen act: 0.5; ADAM17 inh: -5.4; rRNA inh HTS: -21.8*; FGF22 binding: 0.1; AID977621: 2.96; AID977628: -9.9

Results for Nc1[nH]c(C(=O)c2ccccc2)c(-c2ccc(Cl)cc2)c1C(=O)NCCc1c[nH]c2ccccc12 ?
ADAM10 inh: -3.2; KLK7 zymogen act: 0.2; ADAM17 inh: -0.6; rRNA inh HTS: -18.6*; FGF22 binding: 0.1; AID977621: -12.5

What do the screens show for `Fc1cccc(Cc2noc(CN3CCCCC3CCc3ccccn3)n2)c1` (centres undefined)?
ADAM10 inh: 4.1; KLK7 zymogen act: 4.9; ADAM17 inh: -1.6; rRNA inh HTS: -25.2*; FGF22 binding: 0.0; AID977628: -13.9

How did C[C@H]1CN([C@@H](C)CO)C(=O)c2cccc(NC(=O)CCCCCC(=O)Nc3ccccc3N)c2O[C@H]1CN(C)Cc1ccc(C(F)(F)F)cc1 do in these assays?
rRNA inh HTS: -1.7; FGF22 binding: -0.3

Results for CCCCNC(=O)c1c(N)[nH]c(C(=O)c2ccccc2)c1-c1ccccn1 ?
ADAM10 inh: -11.9; KLK7 zymogen act: -1.0; ADAM17 inh: -2.8; rRNA inh HTS: -26.8*; FGF22 binding: 0.0; AID977621: -2; AID977628: -15.3

How did CCOC(=O)CN1C(=O)C(CC)Oc2ccc(Cl)cc21 (centres undefined) do in these assays?
ADAM10 inh: 2.8; KLK7 zymogen act: 0.8; ADAM17 inh: -1.0; rRNA inh HTS: -30.2*; FGF22 binding: -0.3; AID977621: -14; AID977628: -15.7

What do the screens show for `C[C@@H]1CN([C@H](C)CO)C(=O)c2cc(C#CCN(C)C)cnc2O[C@@H]1CN(C)C(=O)Nc1cccc(F)c1`?
rRNA inh HTS: 5.2; FGF22 binding: -0.5

Results for Cc1cccc(NC(=O)COc2cccc3c2CCNC3=O)c1 ?
ADAM10 inh: 0.4; KLK7 zymogen act: 0.2; ADAM17 inh: -2.9; rRNA inh HTS: -18.5*; FGF22 binding: -0.2; AID977621: -9.71; AID977628: -10.4

Results for O=C(O)C1(Nc2ccc([N+](=O)[O-])cc2[N+](=O)[O-])CCCC1 ?
ADAM10 inh: 2.2; KLK7 zymogen act: -0.1; ADAM17 inh: 0.5; rRNA inh HTS: -16.1*; FGF22 binding: 0.0; AID977621: -17; AID977628: -9.39

Results for Cc1cccc(NC(=O)c2sc3nc(-c4ccccc4)cn3c2C)n1 ?
ADAM10 inh: -24.6; KLK7 zymogen act: -85.9; ADAM17 inh: -10.8; rRNA inh HTS: -18.2*; FGF22 binding: 0.1; AID977621: -12.5

What do the screens show for `COc1ccc(C)c2sc(NC(=O)C3=COCCO3)nc12`?
ADAM10 inh: -7.7; KLK7 zymogen act: -0.1; ADAM17 inh: -7.4; rRNA inh HTS: -10.7; FGF22 binding: -0.1

Results for C[C@@H]1CN([C@H](C)CO)C(=O)c2cc(-c3cccc(F)c3)cnc2O[C@@H]1CN(C)C(=O)c1cnccn1 ?
rRNA inh HTS: 3.8; FGF22 binding: 0.0
